Pf growth 48h = inhibits P. falciparum growth in the first generation, 48 h. P. falciparum luciferase growth in erythrocytes, 48 h. Potency, µM (top dose mostly 28.7 µM), for inactives: at the top dose activity change, negative = inhibition, usual class: inhibitors. actives 5.9% (n = 310,000). AID 504832; also: potency is read from the fitted curve at half-maximal effect; % is scaled to controls: 0 for no effect and ±100 for the full control effect
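Compounds are pin-transferred into medium, infected erythrocytes (2% hematocrit, 0.1% parasitemia final) are added, and plates sit one parasite generation at 37 C in 5% CO2. Detection reagent is then added and luminescence measured.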
Pf growth 96h = P. falciparum growth inhibition at 96 hour, primary screen for plastid delayed-death inhibitors; P. falciparum luciferase reporter growth, 96 h; Potency, µM (series often up to 28.7 µM), without a hit: at the highest dose activity change, negative = inhibition, hits mostly inhibitors; actives 6.9% (n = 320,000); AID 504834; also: potency is read from the fitted curve at half-maximal effect; % is scaled to controls: 0 for no effect and ±100 for the full control effect
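Luminescence readout: decreased luciferase signal marks inhibited growth of reporter-expressing P. falciparum in infected red cells (2% hematocrit, 0.05% parasitemia final), exposed to compound two generations (96 h, 37 C, 5% CO2).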
Cycloheximide cs = counter-screen for Shiga toxin inhibitors: cycloheximide protein synthesis inhibition | cell reporter, cycloheximide protein synthesis inhibition counterscreen | max response, % | actives 12% (n = 300,000) | AID 2314; in the data active = max response mostly above about 13%, no sharp cut-off; inactive = mostly below about 14%; also: read at 38.3 µM for the half of the compounds with a filed dose; 0% is about no effect
AMA1 RON2 block = disrupts binding of P. falciparum AMA1 to RON2; AID 720542; actives 0.2% (n = 360,000); AlphaScreen AMA1-biotinylated RON2 peptide binding; Potency, µM (titrated, usually from 58.2 µM), for the others: top-dose activity change, negative = inhibition, usual class: inhibitors;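 also: potency is read from the fitted curve at half-maximal effect; 0% = vehicle wells and -100% = peptide control; nearly all actives have a fitted effect of over 45% in size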
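AMA1 (3D7) with his tag at 25 nM final met compounds first, then biotinylated RON2 peptide at 25 nM; detection used donor plus acceptor beads, 10 µg/mL apiece, read by AlphaScreen after 30 min at room temperature.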
Shiga inhibitor = inhibitors of Shiga toxin in Vero cells. actives 9.2% (n = 290,000). Vero cells, Shiga toxin protein synthesis inhibition reporter. inhibition, % at 38.7 µM; in the data active = inhibition mostly above about 28%, no sharp cut-off; inactive = mostly below about 43%; also: 0% is about no effect
SARS PLpro yeast = SARS-CoV PLP inhibition in yeast; AID 485353; Potency, µM (series often up to 32.9 µM), for the others: at the highest dose activity, positive = growth rescue, actives largely listed as activators; S. cerevisiae expressing SARS-CoV PLpro, growth rescue; actives 0.19% (n = 330,000); calls by dose curve; also: potency is read from the fitted curve at half-maximal effect; 0% is about no effect; nearly all actives have a fitted effect of over 55% in size
Starred values were filed as active, the others as inactive; i = inactive; ? = inconclusive; . = not tested or not shown; [ ] = remark or other dose. In the library only some 19% were active in any assay of this set; here they are far more common. Unless noted, calls follow the shape of the dose curve; as a rule, active = well fitted curve in the direction sought with a large enough effect; inconclusive = small, poorly fitted or top-dose-only effect, or another doubt; inactive = no such curve, though single readings can be large; an effect the other way counts as inactive or inconclusive.

SMILES	Pf growth 48h	Pf growth 96h	Cycloheximide cs	AMA1 RON2 block	Shiga inhibitor	SARS PLpro yeast
CCOc1ccc2nc(SCC)[nH]c2c1	75.3%	63.4%	53.5*	-19.7%	125.4*	-1.5%
O=c1c(O)c(-c2cccs2)oc2ccccc12	-25.7%	-10.9%	17.7*	23.6%	15.2	-19.3%
CC(C)N(Cc1ccccc1)C(=O)CN1C(=O)NC(Cc2ccccc2)(c2ccccc2)C1=O (stereo not drawn)	?	11.7µM*	-3.1	-3.6%	-3.5	1.6%
CCC(C)NC(=O)c1ccccc1NC(=O)/C(=C/c1ccc(OC)cc1)c1ccccc1 (stereo not drawn)	?	11.7µM*	-2.5	6.6%	-4.8	-13.5%
CC(C)Oc1ccccc1C1NC(=O)CCC1[N+](=O)[O-] (stereo not drawn)	11.4%	-14.2%	1.5	11.7%	9.2	1.8%
CC(C)c1ccc(NC(=O)c2snc3ccc(Cl)cc23)cc1	63.0%	-93.7%	39.3*	-13.4%	74.4*	1.4%
Cc1cccc(C)c1-n1c(C)cc(/C=N/NC(=O)c2ccncc2)c1C	?	?	1.9	0.2%	-10.7	1.1%
Cn1c(=O)c(C(=O)COC(=O)c2cc(C(F)(F)F)nc3ccccc23)c(N)n(Cc2ccccc2)c1=O	11.7µM*	?	-4.6	.	-10.4	-3.2%
Cc1ccc(NC(=O)c2cc(N3C(=O)C4CC=CCC4C3=O)ccc2N2CCCCC2)cc1 (stereo not drawn)	4.6%	14.7µM*	-2.8	-2.6%	-2.7	2.2%
CC(=O)NCC(=O)N(C)C(C(=O)Nc1ccc2c(c1)OCCO2)c1ccc(C)cc1 (stereo not drawn)	-3.0%	4.8%	15.2	-17.1%	4.2	-5.8%
CC(CNC(=O)CC(C)(C)C)NC(=O)CC(C)(C)C (stereo not drawn)	8.1%	19.9%	-2.6	?	-3.0	-9.4%
CN(C)c1nc(OCCNC(=O)COc2ccc(Cl)cc2Cl)nc(N2CCCCC2)n1	?	2.62µM*	-0.8	1.0%	1.0	6.9%
CC(C)C(=O)NC(c1ccc([N+](=O)[O-])cc1)c1c(O)ccc2ccccc12 (stereo not drawn)	1.85µM*	2.62µM*	-2.2	-7.4%	-7.9	4.7%
Cn1cc(Cl)c(C(=O)Nc2cccc(Cl)c2Cl)n1	66.7%	-1.3%	41.6*	-2.0%	29.3	14.5%
Cc1cc(C(F)(F)F)nn1CC(=O)N1CCOCC1	8.4%	.	-2.1	-2.3%	39.8	1.6%
O=C(/C=C/c1cccc(F)c1)Nc1nccs1	190.6%	i	46.5*	0.2%	117.2*	0.5%
Cc1cccc(N2CCN(C(=S)Nc3ccc4nc5n(c(=O)c4c3)CCCCC5)CC2)c1C	-29.3%	?	-7.8	5.3%	-3.3	0.6%
COc1ccc(NC(=S)Nc2ccc3nccnc3c2)cc1	44.4%	?	31.1*	-6.5%	54.2*	-7.8%
O=C(O)CNc1ccccc1C(=O)O	18.2%	36.7%	-1.6	0.4%	5.8	0.1%
CCC(Cc1ccccc1)NC(=O)C1=C(C)C(=O)OC12CCC(C)CC2 (stereo not drawn)	20.8%	?	-4.0	-1.5%	-6.8	0.5%
Cc1ccccc1CN1CCN(C(=O)[C@H]2O[C@@H](n3cnc4c(N)ncnc43)[C@H](O)[C@@H]2O)CC1	.	.	.	4.5%	.	.
COc1cc(OC)c(OC)cc1C=O	.	.	.	-1.8%	.	1.3%
O=C(CN1C(=O)NC2(CCCCCC2)C1=O)NCCc1ccc(F)cc1	13.9%	?	.	-5.9%	.	4.8%
COC(=O)COc1ccc(C)cc1-n1nc2ccccc2n1	66.7%	4.2%	-6.1	13.3%	6.7	-6.0%
CC(C)OC(=O)c1cccc(NC(=O)CSc2nnc(N)s2)c1	4.7%	10.3%	3.8	-7.7%	26.5	1.5%
SMILES	Pf growth 48h	Pf growth 96h	Cycloheximide cs	AMA1 RON2 block	Shiga inhibitor	SARS PLpro yeast
COc1ccc(C(CNC(=O)c2ccc(C)c(S(=O)(=O)N3CCCCC3)c2)N(C)C)cc1OC (stereo not drawn)	-22.4%	-1.7%	-1.1	-2.6%	3.5	-3.1%
C/C(=N\NC(=O)C1CC1)c1ccccc1Br	?	?	-1.1	-15.5%	4.3	5.8%
CC(=NNC(=S)N1CCN(c2ccccn2)CC1)c1nccs1	.	.	.	-59.7%	.	.
S=C(Nc1ccc(Oc2ccccc2)cc1)NC1CCCC1	-2.0%	55.1%	10.8	9.3%[2.32 µM]	3.2	-76.8%
Oc1ccccc1CNc1cnc2ccccc2c1	139.5%	21.8%	30.9*	0.0%	31.7*	-4.1%
CC(C)CC(=O)Nc1nnc(SCC(=O)NC2CCCCC2)s1	-5.2%	?	7.9	-4.6%	-3.7	-0.7%
CC(C)c1ccc(O)c(NC(=O)c2cccnc2)c1	.	10.4µM*	-3.2	-1.8%	-12.6	-8.0%
CCS(=O)(=O)Nc1cccc(-c2nc3cccnc3s2)c1	49.1%	67.5%	33.4*	0.0%	130.9*	-4.5%
COc1nc(N)nc(N2CCOCC2)n1	5.2%	-93.7%	-3.0	-11.0%	-18.7	0.2%
C/C(=N\NC(=S)NC1CCCCC1)c1cccc(C(F)(F)F)c1	3.7µM*	?	-0.9	111.7%	3.1	-1.9%
Oc1ccccc1-c1nnc(-c2ccc(C(F)(F)F)cc2)o1	49.9%	10.8%	34.8*	141.9%	20.2	3.2%
O=C(Nc1nc2c(F)cc(F)cc2s1)c1ccccn1	122.4%	?	34.9*	55.6%	95.1*	-0.1%
CC1(C)Cc2c(sc(NC(=O)c3ccc(Br)o3)c2C#N)CO1	222.7%	i	45.5*	-0.6%	70.7*	-4.3%
Cc1cc(/C=c2/sc3nc4ccccc4n3c2=O)c(C)n1-c1ccccn1	59.3%	-9.0%	67.2*	-2.1%	27.1	0.9%
Cc1ccc(CS/C(Nc2ccccc2C)=C(\C#N)C(N)=O)c(C)c1	?	?	-1.3	-15.1%	20.6	14.9%
Cn1c(=O)c(C(=O)COC(=O)c2cc(-c3ccco3)nc3ccccc23)c(N)n(CC2CC2)c1=O	?	8.28µM*	21.9*	.	31.0	0.6%
C(=C\c1ccccc1)/CSc1nc2ncccc2[nH]1	0.0%	?	25.2*	10.0%	53.3*	-1.5%
O=C(c1cc(-c2ccco2)on1)N1CCN(C(c2ccccc2)c2ccccc2)CC1	11.7µM*	24.7%	1.5	12.3%	32.9	-13.2%
COc1ccc(NC(=O)Nc2nc3ccccc3s2)cc1	5.4%	?	43.6*	-2.4%	113.9*	-1.2%
COc1cc(/C=C\C(=O)OCn2nnc3ccccc3c2=O)cc(OC)c1OC	6.8%	-15.0%	6.9	-11.3%	1.9	-0.6%
COc1ccc(Cn2cc(CN3CC(N4CCN(C5CCN(C)CC5)CC4)CS3(=O)=O)nn2)cc1 (stereo not drawn)	.	.	.	5.3%	.	.
CN(C(=O)CSc1nnc(-c2cccnc2)o1)C1CCCCC1	-2.8%	-31.7%	.	7.1%	.	-4.8%
Nc1nc(-c2cccnc2)nn1C(=O)c1ccc(Cl)cc1	-5.3%	5.3%	-1.1	0.8%	15.9	1.7%

Screening data: PubChem, National Center for Advancing Translational Sciences (NCATS)
